Experimental data taken from PubChem BioAssay (NCATS).
Results filed as inconclusive are left out. Values without a mark were called inactive. Calls follow the shape of the dose curve; as a rule, active = well fitted cell-killing curve with a large enough effect; inconclusive = small, poorly fitted or top-dose-only effect, or effect the other way; inactive = flat fitted curve, though single readings scatter.

test: S16 Schwann cell viability assay (CellTiter-Glo assay) (AID 624031); conditions: S16 rat Schwann cells viability, 24 h; series mostly up to 57.5 µM; activity change, negative = cytotoxicity: at the top concentration;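 also: native untransfected S16 rat Schwann cells; cellular ATP luminescence as a viability measure; plate controls were DMSO-treated cells for no effect and cell-free wells for full effect; nearly all actives have a fitted effect of over 70% in size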
How it was run: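 Parental S16 cells, 24 h compound, 37 °C. ATP-luminescence viability; DMSO = 0% activity, empty wells as reference; curves classified by fit quality and efficacy.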

Row | SMILES | activity change, negative = cytotoxicity
1 | CCC1(c2ccccc2)C(=O)N(COC)C(=O)N(COC)C1=O | -12.3%
2 | O=c1[nH]oc2c1CCNC2 | 10.3%
3 | CNC(C)(C)Cc1ccccc1 | 0.72% [at 25.7 µM]
4 | C=C(C)[C@H]1CN[C@H](C(=O)O)[C@H]1CC(=O)O | 0.204%
5 | CN1C(=O)CCS(=O)(=O)C1c1ccc(Cl)cc1 (configuration not stated) | -14.7%
6 | CN1C(=O)CC(=O)N(c2ccccc2)c2cc(Cl)ccc21 | -1.75%
7 | NC(=O)CS(=O)C(c1ccccc1)c1ccccc1 (configuration not stated) | 2.28%
8 | O=C1OC(c2ccc(O)c(S(=O)(=O)O)c2)(c2ccc(O)c(S(=O)(=O)O)c2)c2c(Br)c(Br)c(Br)c(Br)c21 | 8.63%
9 | CCCCC/C=C\C/C=C\C/C=C\C/C=C\CCCC(=O)NCC(=O)O | -23.3% [at 5.34 µM]
10 | CC(C)(C)NCC(O)c1cc(Cl)c(N)c(C(F)(F)F)c1 (configuration not stated) | -16.4%
11 | CC(C)(C)NCC(O)c1ccccc1Cl (configuration not stated) | 3.5%
12 | COC1CC(=C(c2cccs2)c2cccs2)C[N+](C)(C)C1 (configuration not stated) | -5.87%
13 | O=C(CCCN1CCC2(CC1)C(=O)NCN2c1ccccc1)c1ccc(F)cc1 | -26.6%
14 | Cc1nnc2n1-c1ccc(Cl)cc1C(c1ccccc1Cl)=NC2 | -16%
15 | NNc1ccccc1 | 3.28%
16 | O=C(N/N=C/c1ccc([N+](=O)[O-])o1)c1cc([N+](=O)[O-])cc([N+](=O)[O-])c1O | -1.19%
17 | COc1ccc2c(c1)C13CCCC[C@@H]1C(C2)N(C)CC3 (some centres not stated) | 3.9%
18 | COP(=S)(OC)Oc1ccc(S(=O)(=O)N(C)C)cc1 | -3.4%
19 | CCCCCCCCCC(=O)O[C@H]1CC[C@H]2[C@@H]3CCC4=CC(=O)CC[C@@H]4[C@H]3CC[C@]12C | 3.38%
20 | CCCCCCC(=O)CCCCCC/C=C/C[C@@H](O)[C@H](O)[C@@](N)(CO)C(=O)O | -20.1%
21 | CC(C)=CC1C(C(=O)OCN2C(=O)C3=C(CCCC3)C2=O)C1(C)C (configuration not stated) | -21.5%
22 | O=C1CN=C(c2ccccc2)c2cc([N+](=O)[O-])ccc2N1 | 3.61%
